From PubChem BioAssay
Most compounds without a hit are left out; they make up all but 5.6% or so of the library.
Gal4-VP16 FLuc: VP16 counterscreen qHTS for inhibitors of ROR gamma transcriptional activity; 3.5% of 310,000 active; Potency, µM (series often up to 53.6 µM), most hits filed as inhibitors; Drosophila S2 Gal4-VP16 UAS-luciferase, luminescence, 20 h;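 further: Gal4-VP16 expression switched on by copper sulfate through the metallothionein promoter; nearly all actives have a fitted effect of over 50% in size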
Six1-Eya2 blk: qHTS Assay for Inhibitors of the Six1/Eya2 Interaction. activity change, % (test concentration not listed). 0.56% of 360,000 active. Homeobox protein SIX1 (Homo sapiens) + Protein phosphatase EYA2 (Homo sapiens), …. AlphaScreen GST-Six1/His-Eya2 binding, biochemical; stronger effect = lower value; in the data active means activity change below about -65%; inconclusive means mostly about -30% to -63%
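Compounds are tested against tagged Six1 and Eya2 proteins bridged by glutathione donor and nickel acceptor beads; after a one-hour incubation at 37 °C without light, AlphaScreen emission is recorded.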
PKM2 act: qHTS Assay for Activators of Human Muscle isoform 2 Pyruvate Kinase | AID 1631, 2009 | 0.34% of 260,000 active | Potency, µM (titrated, usually from 57.5 µM), hits mostly activators | purified PKM2, Kinase-Glo ATP luminescence, activation; response scale: 0% is enzyme alone, no compound | Pyruvate kinase PKM (Homo sapiens), P14618; further: nearly all actives have a fitted effect of over 55% in size
Target sequence (P14618 whole entry, looked up, canonical isoform): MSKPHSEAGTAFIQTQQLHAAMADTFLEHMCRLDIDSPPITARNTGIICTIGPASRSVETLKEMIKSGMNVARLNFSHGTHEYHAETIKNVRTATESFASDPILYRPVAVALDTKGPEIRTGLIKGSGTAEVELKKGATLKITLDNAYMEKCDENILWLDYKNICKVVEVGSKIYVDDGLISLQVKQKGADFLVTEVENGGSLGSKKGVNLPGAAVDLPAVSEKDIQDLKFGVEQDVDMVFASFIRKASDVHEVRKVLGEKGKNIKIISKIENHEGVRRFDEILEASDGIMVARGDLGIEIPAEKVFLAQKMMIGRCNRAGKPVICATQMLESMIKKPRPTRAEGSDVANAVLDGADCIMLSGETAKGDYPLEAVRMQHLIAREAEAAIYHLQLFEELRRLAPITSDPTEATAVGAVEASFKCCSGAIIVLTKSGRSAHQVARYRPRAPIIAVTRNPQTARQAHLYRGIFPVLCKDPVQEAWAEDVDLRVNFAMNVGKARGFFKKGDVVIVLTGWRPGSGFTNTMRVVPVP
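hPK-M2, >95% pure; 0.1 mM ADP / 0.5 mM PEP final; imidazole pH7.2 buffer w/ 7 mM MgCl2, 50 mM KCl; 1 h RT; Kinase-Glo lum. Intermediate enzyme activity for dual inhibitor/activator qHTS.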
RORg inh: qHTS for inhibitors of ROR gamma transcriptional activity; Drosophila S2 Gal4-RORgamma UAS-luciferase reporter, 20 h; Potency, µM (highest dose often 53.6 µM), hits mostly inhibitors; 5.4% of 310,000 active; AID 2551, 2010; further: nearly all actives have a fitted effect of over 60% in size
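Stable Schneider cell line, Gal4 DNA-binding domain fused to ROR gamma, UAS-luciferase. Cmpd 1 hr RT → CuSO4 700 uM final → 20 hr RT → luciferase reagent 10 min → luminescence.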
CtBP-E1A inh: qHTS Assay for Inhibitors of the CtBP/E1A Interaction. CtBP / adenovirus E1A interaction (AlphaScreen). AlphaScreen GST-E1A/His-CtBP binding, 1536-well; stronger effect = lower value. activity change, % (test concentration not listed). 0.49% of 340,000 active; in the data active means activity change below about -65%; inconclusive means mostly about -30% to -63%
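Steps: dispense buffer (Tris pH 8.0, NaCl 300 mM, TCEP 1 mM, BSA, Tween 20); add 5X protein mix (GST-E1A, His-CtBP, 125 nM each); pin 23 nL compound; 2 h at 37 °C, dark; add 5X beads (50 ug/mL); 1 h; read.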
Numbers stand for hits; [ ] = dose if it differs, or a comment. Unless noted, the call rests on the fitted dose curve; in most records, active means well fitted curve in the direction sought with a large enough effect; inconclusive means small, poorly fitted or top-dose-only effect, or another doubt; inactive means no such curve, though single readings can be large; an effect the other way counts as inactive or inconclusive.

For C=CCSc1nnc2c(n1)OC(C)=Nc1ccc(Br)cc1-2 the results were Gal4-VP16 FLuc inactive, Six1-Eya2 blk inactive, PKM2 act inactive and RORg inh inactive.
For Cc1ccc(NC(=S)N2CCCCC2CO)cc1C (stereo not drawn) the results were Gal4-VP16 FLuc inconclusive, Six1-Eya2 blk inactive, PKM2 act inactive, RORg inh 7.9µM and CtBP-E1A inh inactive.
Screening CCN1CCN(CCNC(=O)c2ccc3c(c2)N(Cc2ccc(F)cc2)C(=O)/C(=C/c2ccccc2)S3)CC1 returned Gal4-VP16 FLuc inconclusive, Six1-Eya2 blk inactive, PKM2 act inactive, RORg inh 16µM and CtBP-E1A inh inactive.
Screening CC(O)(c1ccc(F)c(F)c1)c1nc(-c2cccc(C#N)c2)cs1 (stereo not drawn) returned Six1-Eya2 blk inactive and CtBP-E1A inh inactive.
`CC(C)(C)c1ccc(-n2nc(C#N)c(Cl)cc2=O)cc1` gave Gal4-VP16 FLuc 7.08µM, Six1-Eya2 blk inactive, PKM2 act inactive, RORg inh 7.08µM and CtBP-E1A inh inactive.
`COc1ccc(S(=O)(=O)N2CCc3ccccc32)cc1C(=O)OCc1c(C)noc1C` gave Gal4-VP16 FLuc inactive, Six1-Eya2 blk inactive, PKM2 act 11.2µM, RORg inh inactive and CtBP-E1A inh inactive.
`CC(=O)Nc1c(C)ccc(CNC(=O)COc2cc(C)ccc2C)c1C` gave Gal4-VP16 FLuc inactive, Six1-Eya2 blk inactive, PKM2 act inactive, RORg inh inactive and CtBP-E1A inh inactive.
Screening Cc1ccc(C)c(-c2nc3ccc(N)cc3[nH]2)c1 returned Gal4-VP16 FLuc inactive, Six1-Eya2 blk inactive, PKM2 act inactive, RORg inh inactive and CtBP-E1A inh inactive.
CCOC(=O)[C@@H](N)CS was read as Gal4-VP16 FLuc inactive and RORg inh inactive[10 µM].
For CC1CCN(c2ccccc2NC(=O)c2ccc(Br)o2)CC1 the results were Gal4-VP16 FLuc inactive, Six1-Eya2 blk inactive, PKM2 act inactive, RORg inh inactive and CtBP-E1A inh inactive.
For COc1ccc(C(=O)OCC(=O)NC2CC2)cc1F the results were Six1-Eya2 blk inactive and CtBP-E1A inh inactive.
Cn1c(CCCNC(=O)c2ccco2)nc2ccccc21 was read as Six1-Eya2 blk inactive and CtBP-E1A inh inactive.
Screening Cc1ccc(CNC(=O)CCCN2C(=S)NC(C)(C)CC2C)cc1 (stereo not drawn) returned Gal4-VP16 FLuc inactive, Six1-Eya2 blk inactive, RORg inh inconclusive and CtBP-E1A inh inactive.
Cn1c(/C(C#N)=C(\O)c2ccc(Cl)s2)nc2ccccc21 was read as Gal4-VP16 FLuc 4.5µM, Six1-Eya2 blk inactive and RORg inh 2µM.
`C=CCOc1c(Br)cc(/C=N/n2c(CC)n[nH]c2=S)cc1Br` gave Gal4-VP16 FLuc 7.9µM, Six1-Eya2 blk inactive, PKM2 act inactive, RORg inh 7.9µM and CtBP-E1A inh inactive.
COC(=O)c1c(-c2ccc(C)cc2)csc1NC(=S)NC(=O)c1cc(OC)cc(OC)c1 was read as Gal4-VP16 FLuc 8.91µM, Six1-Eya2 blk inactive, PKM2 act inactive, RORg inh 2.82µM and CtBP-E1A inh inactive.
`Cc1ccccc1N=C1NN=C(c2ccccc2F)CS1` gave Gal4-VP16 FLuc inconclusive, Six1-Eya2 blk inactive, PKM2 act inactive, RORg inh inactive and CtBP-E1A inh inconclusive.
`CC(=O)OC1CC2(C)/C(=N\O)CCC2C2CCc3cc(O)ccc3C12` (stereo not drawn) gave Gal4-VP16 FLuc inactive, Six1-Eya2 blk inactive, RORg inh inactive and CtBP-E1A inh inactive.
For CCC(=O)Nc1cccc(-c2ccc(N3CCCCC3)nn2)c1 the results were Gal4-VP16 FLuc 2.82µM, Six1-Eya2 blk inactive and RORg inh 2.51µM.
`S=C(NN=C(c1ccccc1)c1ccccn1)N(Cc1ccccn1)Cc1ccccn1` gave Six1-Eya2 blk -94.0 and CtBP-E1A inh inactive.
CC1(C)CC(=O)C(CSC(=O)c2ccccc2)C(=O)C1 was read as Six1-Eya2 blk inactive and CtBP-E1A inh inactive.
`Cc1cc2c(=Cc3ccc(N(C)C)cc3)c3ccccc3n2[n+]1C` gave Six1-Eya2 blk inactive and CtBP-E1A inh -66.
Screening COc1ccc(NC(=O)COC(=O)CCc2ccc(S(=O)(=O)N3CCOCC3)cc2)c(OC)c1 returned Six1-Eya2 blk inactive and CtBP-E1A inh inactive.
Cc1ccc(C(C)NC(=S)NCc2ccc(F)cc2)cc1C (stereo not drawn) was read as Gal4-VP16 FLuc 5.01µM, Six1-Eya2 blk inactive, PKM2 act inactive, RORg inh 3.55µM and CtBP-E1A inh inactive.
For COc1ccc(CCNc2c(C)c(C)nc3ncnn23)cc1 the results were Gal4-VP16 FLuc 6.3µM, Six1-Eya2 blk inactive, PKM2 act inactive, RORg inh inactive and CtBP-E1A inh inactive.
`COc1cccc(-c2cc(C(=O)N3CCc4ccccc4C3)[nH]n2)c1` gave Gal4-VP16 FLuc inactive, Six1-Eya2 blk inactive, PKM2 act inactive[0.46 µM], RORg inh 1.1µM and CtBP-E1A inh inactive.
For CCn1c(-c2ccco2)nc2ccccc21 the results were Six1-Eya2 blk inactive, PKM2 act inactive, RORg inh inactive[0.365 µM] and CtBP-E1A inh inactive.
`CCN(CC)c1ccc(/C=C2\C(=O)c3ccc(C(=O)O)cc3C2=O)cc1` gave Gal4-VP16 FLuc 10µM, Six1-Eya2 blk inactive, PKM2 act inactive, RORg inh 11µM and CtBP-E1A inh inactive.
Screening CC(C#N)(Cc1ccccc1)Nc1ccccc1 (stereo not drawn) returned Six1-Eya2 blk inactive.
CCOC(=O)c1ccc(NC(=S)Nc2ccc(C)cc2)cc1 was read as Gal4-VP16 FLuc inconclusive, Six1-Eya2 blk inactive, PKM2 act inactive, RORg inh 12.6µM and CtBP-E1A inh inactive.
`CN1CCN(c2nc(-c3ccccc3O)nc3ccccc23)CC1` gave Gal4-VP16 FLuc inactive, Six1-Eya2 blk inactive, RORg inh 8.91µM and CtBP-E1A inh inactive.
